# Compounds without any hit were thinned out: in the full panel of roughly 79,000, 15% have a hit. Values without a mark were called inactive. Calls of active or inactive are those of the source. Rule as the data show it: active = growth inhibition above about 70%; inactive = the rest.
# What was measured:
# [1] = NCI Yeast Anticancer Drug Screen. Data for the rad50 strain (AID 155);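 also: 0% = growth of vehicle-only cultures of the same strain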; details: S. cerevisiae rad50 strain growth inhibition; at 50.0 µM; stronger effect = higher value
# Summary of the method: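 Vehicle-treated cultures provide the reference for the growth inhibition reported for compound-exposed, repair-deficient yeast.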
# [2] = NCI Yeast Anticancer Drug Screen. Data for the mec2-1 strain (AID 157); details: S. cerevisiae mec2-1 strain, at 50.0 µM, stronger effect = higher value
# Summary of the method: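 Compounds were applied to mec2-1 yeast cells. Their growth was then compared with that of vehicle-treated cultures to give growth inhibition.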
# [3] = NCI Yeast Anticancer Drug Screen. Data for the sgs1 mgt1 strain (AID 161);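 also: 0% = growth of cultures given vehicle only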; details: S. cerevisiae sgs1 mgt1 strain, at 50.0 µM, stronger effect = higher value
# Summary of the method: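 This yeast growth screen uses a strain with defined DNA-repair lesions; compound-treated growth is compared with vehicle-treated growth.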
# [4] = NCI Yeast Anticancer Drug Screen. Data for the cln2 rad14 strain (AID 165);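 also: 0% = growth equal to vehicle treated cultures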; details: S. cerevisiae cln2 rad14 strain, at 50.0 µM, stronger effect = higher value
# Summary of the method: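 Strain: cln2 rad14 yeast, altered in cell cycle control and DNA damage repair. Read-out: growth inhibition vs vehicle.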
# [5] = NCI Yeast Anticancer Drug Screen. Data for the bub3 strain (AID 167); details: S. cerevisiae bub3 mutant strain, at 50.0 µM, stronger effect = higher value
# Summary of the method: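 Mutant yeast screening strain plus compound; vehicle-treated cultures serve as the 0% inhibition reference.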
# [6] = NCI Yeast Anticancer Drug Screen. Data for the mlh1 rad18 strain (AID 175); details: S. cerevisiae mlh1 rad18 strain growth inhibition; at 50.0 µM; stronger effect = higher value
# Summary of the method: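 A repair-deficient yeast strain is exposed to test compound, and growth is scored relative to vehicle-treated controls.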
SMILES,growth inhibition [1] [%],growth inhibition [2] [%],growth inhibition [3] [%],growth inhibition [4] [%],growth inhibition [5] [%],growth inhibition [6]
O=S(=O)(N/C(=C(\NS(=O)(=O)c1ccccc1)c1ccccc1)c1ccccc1)c1ccccc1,63.7,6.15,39,18.3,60.9,61.2%
C/C(=N\NS(=O)(=O)c1ccccc1)c1ccc(Cl)c(Cl)c1,-19.3,-10,-18.9,2.25,10.5,-38.5%
CC(=O)N=C1N(/C=C2\C(=O)Oc3ccccc3C2=O)C(=O)/C(=C/c2ccccc2Cl)N1C,-13.2,-21.9,-25.7,10.2,-16.9,-8.35%
CC1CC[N-]C(N)N1.CC1CC[N-]C(N)N1.[Cl][Pd][Cl] (stereo not drawn),-3.5,-0.4,6.75,-34.4,-0.15,-7.1%
Nc1ccc(/C=C/C(=O)O)cc1,-9.1,-6,11.6,10.8,2.55,9.95%
CCC/C=N/NC(=O)c1ccc(OC)cc1,-2.45,-15.8,-6.85,-46.9,5.85,-4.7%
O=c1c2ccccc2c(=O)n2n1C1C=CC2C1,-5,-7.15,1.55,-6.4,4.5,-4.55%
COc1ccc(C(=O)C[n+]2cc(Br)cc(Br)c2)cc1,7.9,-12.8,-7,-3.95,14.1,-8.95%
CC1(C)OC2C(CNS(C)(=O)=O)OC(n3cnc4c(N)ncnc43)C2O1 (stereo not drawn),-3.05,-4.55,-12.1,-4.75,7.45,-13.2%
C=C(C)C(=O)O[C@H]1C[C@@]23O[C@@H]2CCC(=C[C@H]2OC(=O)C(=C)[C@H]12)COC3O (stereo partly drawn),16.8,-12.6,14.8,9.45,7.7,-22.8%
N#CNC(N)=Nc1ccc(Cl)cc1,5.35,7.5,-27.9,19.6,-19.6,-17.4%
CCOC(=O)OCCCc1ccccc1,-8.95,-2.95,-8.8,-15.4,-7.55,-6.8%
CCC/C=C(/CC)C(=O)OC(=O)/C(=C/CCC)CC,23.9,2.1,13.8,-7.25,32.1,13.6%
O=S(=O)(O)SCCCNCCCCCCCCNCCCSS(=O)(=O)O,-18.6,-8.85,-1.6,-13.3,8.45,3.45%
Cc1ccc(C2=CSc3ccccc3N2)cc1,24.8,38,45.6,-13.9,62.5,29.2%
NCC=C1C2CC3CC(C2)CC1C3,1.9,-7.25,1.4,-26.4,-13.7,12.6%
O=c1[nH]c2ccccc2nc1/C=C/NC(=S)Nc1ccccc1,-11.4,-18.1,-20,6,-0.95,-2.2%
O=c1[nH]c2cc(Cl)ccc2nc1/C=C(\O)c1ccc(O)cc1,31,2.25,0.2,7.05,-20,13.7%
Cc1ccc(NC(=O)CCCC(=O)CC(=O)c2ccc(Br)cc2)cc1,-0.4,-14.9,-40.4,-26.2,-12.2,-24.6%

SMILES,growth inhibition [1] [%],growth inhibition [2] [%],growth inhibition [3] [%],growth inhibition [4] [%],growth inhibition [5] [%],growth inhibition [6]
C[Si](C)(C)CSCCO,-13.7,-6.45,-20.8,-16.1,-14.7,-1.6%
CCC1(C(=O)OC)CCc2c(OC)ccc(OC)c2C1=O (stereo not drawn),-8.65,-9.35,0.1,3.25,-12.9,-46.8%
CCOc1ccc(NC(=O)c2ccccc2O)cc1,26.9,14,17.7,-9.05,17.3,43.3%
COS(=O)c1cc(Cl)cc(Cl)c1O (stereo not drawn),-0.6,4.55,-10.7,-28.2,-0.85,2.25%
CCCCC1(CO)NC(=O)NC1=O (stereo not drawn),-4.5,-13.9,-8.7,8.95,2.75,-1.4%
CC1=CC(=O)N2C(OC[C@@H]2c2ccccc2)O1 (stereo partly drawn),3.5,-11.8,-12.9,9.95,-18.9,-21.4%
Cc1cccc(Cl)c1O,29.8,-7.1,23.6,-23.8,-7.75,18.2%
O=[N+]([O-])C(C=C(n1nnc2ccccc21)n1nnc2ccccc21)=C(n1nnc2ccccc21)n1nnc2ccccc21,-20.1,-2.75,16.7,4.2,-6.45,5.35%
CN1CN=C(Sc2ccc(Cl)cc2[N+](=O)[O-])NC1,-22.2,-35.9,-22.1,-5,-6.9,-11.7%
[Cl][Pt+2][Cl].[NH-]CC1(C[NH-])CCC1,1.1,1.5,9.2,9,-18.9,-40%
Oc1ccc(Br)cc1CNC1CCCCC1,58.5,31.8,61.1,-9.9,27.1,24.1%
O=C(O)c1cc(=O)c2cc(Cc3ccccc3)ccc2[nH]1,4.7,6.5,10.4,9.8,11.1,12.8%
CC(=O)C(/C=N\N=C(/C)c1cn[nH]c1C)=C(/C)O,-54.8,-21.6,-18.7,-58.1,8.6,-18.6%
Cc1ccc(S(=O)(=O)OC2C3C4CCC5C3SC3C5C4C23)cc1 (stereo not drawn),-5.3,-21.1,-3.65,5.8,6.6,1.1%
O=c1ccccc2cccc(O)c12,8.25,0.2,-1.35,-17.4,8.15,10.3%
COc1ccc(NS(=O)(=O)c2ccc(NC(=O)NCCCl)cc2)nn1,13,-0.2,-9.85,8.95,2.55,5.85%
COc1ccc2nc3c(Cl)cccc3c(Cl)c2c1,28.4,38.5,3.4,4.6,7.35,81.5% (active)
CC(=O)c1ccc(C2CCC[C@H]2c2ccc(C(C)=O)cc2)cc1 (stereo partly drawn),4.15,-1.55,1.75,-40.2,9.3,-16.4%
CCOc1ccc(/C=C2/NC(=S)N(CN3CCCCC3)C2=O)cc1,5.25,-28.7,25.1,-18.9,-1.5,24.6%

# From PubChem BioAssay (NCI)
